Screening results as filed in PubChem.
LDHA inh = inhibitors of human lactate dehydrogenase A; P00338; purified LDHA, NADH/diaphorase-resazurin fluorescence; active compounds read low; activity change, % (values are at about 110 or 230 µM); 480,000 tested, 0.15% active; in the data active = activity change below about -30%; inconclusive = mostly about -25% to -30%;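 also: plate controls were DMSO wells for no effect and wells without enzyme for full effect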
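Remaining NADH was detected by diaphorase (0.133 mg/mL) converting 37 µM resazurin to fluorescent resorufin, read at 0 and 20 minutes. The preceding 5-minute room-temperature reaction used 2 nM LDHA, 0.2 mM sodium pyruvate and 0.06 mM NADH at pH 7.4.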
ATXN2 expr inh = inhibitors of ATXN2 expression | HEK-293 ATXN2-luciferase reporter, luminescence, 24 h | Potency, µM (highest dose often 57 µM), inactives show at the top dose activity change, negative = inhibition, most hits filed as inhibitors | 360,000 tested, 0.72% active; also: potency is read from the fitted curve at half-maximal effect; % is scaled to controls: 0 for no effect and ±100 for the full control effect; nearly all actives have a fitted effect of over 55% in size
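qHTS (up to 57 uM final) was run with 24 h compound exposure of reporter cells at 37 °C. Each well was multiplexed: SteadyGlo luminescence measured ATXN2-luciferase expression after a fluorogenic Gly-Phe-AFC viability readout (25 uM final).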
HepG2 tox-1 = counter-screen for TGF-b inhibitors: cytotoxicity in HepG2 cells; HepG2 CAGA-GFP viability, ATP luminescence, 18 h; Potency, µM (highest dose often 46.1 µM), inactives show at the highest dose activity change, negative = cytotoxicity, actives largely listed as cytotoxic; 410,000 tested, 0.76% active; AID 588856; also: potency is read from the fitted curve at half-maximal effect
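CellTiter-Glo luminescence gave cytotoxicity after 18 hours at 37 degrees C. The cells were HepG2 CAGA-GFP in 1% FBS DMEM, stimulated with 500 pg/mL TGF-beta after compound addition. %Activity was normalised to no-cell wells (complete cell-killing) and DMSO (no toxicity), and curves were fitted and classified.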
TGFb SMAD3 inh = TGF-b pathway inhibition; 410,000 tested, 1.2% active; Potency, µM (doses to about 46.1 µM), for inactives: at the top dose activity, negative = inhibition, most hits filed as inhibitors; HepG2 CAGA-GFP TGF-b/SMAD3 reporter, GFP fluorescence, 18 h; TGF-beta stimulated, 500 pg/mL final; also: potency is read from the fitted curve at half-maximal effect; % is scaled to controls: 0 for no effect and ±100 for the full control effect; nearly all actives have a fitted effect of over 65% in size
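Read-out: total well GFP (ex488/em500-530) summed from mean per-cell fluorescence. Cells: HEPG2 CAGA-GFP, 1% FBS DMEM, 18 h at 37 degrees C with 500 pg/mL final TGF-beta. Unstimulated wells served as the full-inhibition control; stimulated DMSO wells = 0%.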
IDH1 R132H inh = inhibitors of human mutant IDH1 R132H; IDH1-R132H enzyme, NADPH consumption, diaphorase/resazurin fluorescence; Potency, µM (series often up to 76.6 µM), without a hit: at the highest dose activity change, negative = inhibition, usual class: inhibitors; 390,000 tested, 0.093% active; AID 602179; also: potency is read from the fitted curve at half-maximal effect; % is scaled to controls: 0 for no effect and ±100 for the full control effect; nearly all actives have a fitted effect of over 65% in size
Target sequence (O75874 whole entry R132H, stated change not applied): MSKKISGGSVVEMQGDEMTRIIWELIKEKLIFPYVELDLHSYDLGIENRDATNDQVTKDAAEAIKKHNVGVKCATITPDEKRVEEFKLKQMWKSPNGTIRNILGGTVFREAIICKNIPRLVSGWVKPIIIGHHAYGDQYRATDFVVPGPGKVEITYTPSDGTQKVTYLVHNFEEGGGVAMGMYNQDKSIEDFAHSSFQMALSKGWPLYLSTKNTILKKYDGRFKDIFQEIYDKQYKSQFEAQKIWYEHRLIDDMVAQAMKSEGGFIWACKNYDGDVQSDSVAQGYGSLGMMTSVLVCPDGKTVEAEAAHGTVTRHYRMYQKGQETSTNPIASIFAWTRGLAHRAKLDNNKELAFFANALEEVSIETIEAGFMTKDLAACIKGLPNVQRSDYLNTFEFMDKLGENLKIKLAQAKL
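IDH1-R132H (0.5 ug/mL dispensed) in pH 7.5 Tris buffer was preincubated 30 min with compound, then given a substrate mix of 0.016 mM NADPH and 2 mM alpha-KG for 80 min at room temperature; remaining NADPH was read by diaphorase/resazurin fluorescence.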
S2 tox = cell viability loss in ATXN counter-screen; S2 cells (HEK-293 line with an ATXN2-luciferase reporter) viability, CellTiter-Fluor protease fluorescence, 24 h; Potency, µM (doses to about 56.7 µM), usual class: cytotoxic; 400,000 tested, 0.49% active; also: potency is read from the fitted curve at half-maximal effect; nearly all actives have a fitted effect of over 40% in size
TGFb CAGA inh = TGF-b pathway inhibition, cherry-pick retest. AID 720534. HepG2 CAGA-GFP TGF-b reporter, GFP fluorescence, 18 h; cells stimulated with TGF-beta, 500 pg/mL. Potency, µM (doses to about 46.1 µM), without a hit: top-dose activity, negative = inhibition, usual class: inhibitors. shares compounds with TGFb SMAD3 inh. 1,600 tested, 63% active; also: potency is read from the fitted curve at half-maximal effect; % is scaled to controls: 0 for no effect and ±100 for the full control effect; nearly all actives have a fitted effect of over 65% in size
HepG2 tox-2 = toxic to HepG2 cells in TGF-b counterscreen. shares compounds with TGFb SMAD3 inh. HepG2 CAGA-GFP viability, ATP luminescence, 18 h; cells stimulated with TGF-beta, 500 pg/mL. Potency, µM (top dose mostly 46.1 µM), without a hit: at the top dose activity, negative = cytotoxicity, actives largely listed as inhibitors. 1,600 tested, 27% active. AID 720535; also: potency is read from the fitted curve at half-maximal effect; % is scaled to controls: 0 for no effect and ±100 for the full control effect; nearly all actives have a fitted effect of over 70% in size
TGFb CCL64 inh = orthogonal confirmation of TGF-b inhibitors in CCL64 cells; shares compounds with TGFb SMAD3 inh; CCL64 CAGA-GFP reporter, TGF-b stimulated, GFP fluorescence, 18 h; Potency, µM (doses to about 46.1 µM), for inactives: at the top dose activity, negative = inhibition, hits mostly inhibitors; 1,600 tested, 41% active; also: potency is read from the fitted curve at half-maximal effect; nearly all actives have a fitted effect of over 65% in size
COP TGFb inh = blocks TGF-b signaling in HepG2 COP reporter. 1,600 tested, 3% active. Potency, µM (titrated, usually from 46.1 µM), inactives show at the highest dose activity, negative = inhibition, usual class: inhibitors. HepG2 COP-GFP TGF-b reporter, GFP fluorescence, 18 h; cells stimulated by added recombinant TGF-beta. shares compounds with TGFb SMAD3 inh; also: potency is read from the fitted curve at half-maximal effect; nearly all actives have a fitted effect of over 70% in size
Active calls of the source: *; i = inactive; ? = inconclusive; / = not tested or not shown. The list is not random: actives were taken first. Their share in the collection is about 2.2%. Unless noted, calls follow the shape of the dose curve; as a rule, active = well fitted curve in the direction sought with a large enough effect; inconclusive = small, poorly fitted or top-dose-only effect, or another doubt; inactive = no such curve, though single readings can be large; an effect the other way counts as inactive or inconclusive.

SMILES | LDHA inh | ATXN2 expr inh | HepG2 tox-1 | TGFb SMAD3 inh | IDH1 R132H inh | S2 tox | TGFb CAGA inh | HepG2 tox-2 | TGFb CCL64 inh | COP TGFb inh
Cc1cccc(CN2C(=O)NC(c3ccccc3)(c3ccccc3)C2=O)c1 | 1 | ? | -26% | 22µM* | 1% | i | ? | ? | ? | 60%
CC=C1COC(C(=O)NCCOCCO)(C(F)(F)F)C=C1C=C(C)C (configuration not stated) | / | / | -21% | ? | / | / | / | / | / | /
N#C/C(=C\c1ccc(Sc2nc3ccccc3[nH]2)o1)c1ccccc1 | -2 | ? | 52% | 10µM* | 8% | i | 9.2µM* | ? | ? | 47%
COc1ccc(CNC(=O)Nc2ccc(C)cc2C)cc1 | -2 | / | -9% | 0% | -6% | i | / | / | / | /
CN(C)c1ncnc2c1ncn2C1OC(CO)C(O)C1O (configuration not stated) | -13 | 59% | -69% | 0.63µM* | 5% | ? | 0.65µM* | 5.8µM* | ? | 5%
COc1cc(OC)cc(-c2c(-c3cccs3)c3cc(-c4cnc(OC)nc4)ccc3n2C)c1 | -1 | 0% | -16% | ? | -9% | i | ? | -3% | -11% | -18%
COc1ccccc1CC(=O)Nc1ccc2nc(Nc3cccc(C(F)(F)F)c3)cc(C)c2c1 | -6 | 0% | -33% | 0% | -4% | i | / | / | / | /
N#CCc1ccc(OCCCN2CCC(C(O)(c3ccccc3)c3ccccc3)CC2)cc1 | -1 | 0% | / | / | / | ? | / | / | / | /
COc1cc(/C=C(\C#N)C(=O)c2c[nH]c3ccccc23)cc(OC)c1O | 27 | -17% | -2% | 32% | 19% | i | / | / | / | /
Cc1cc(C)cc(NS(=O)(=O)c2ccc(-c3cnc(C4CC4)o3)cc2)c1 | 1 | / | -108% | 7.9µM* | -2% | i | 8.2µM* | ? | 5.2µM* | 15%
CCc1c(C)sc(NC(=O)Cc2ccccc2Cl)c1C#N | 8 | / | / | / | / | / | / | / | / | /
CCCn1c(NC(=O)c2ccccc2)nc2ccccc21 | 3 | 7% | -4% | ? | 14% | i | / | / | / | /
Cc1cc(C)c2cc(C(=O)N3CCC(C(=O)c4ccc(F)cc4)CC3)[nH]c2c1 | 3 | -26% | -6% | 11µM* | 0% | i | 9.2µM* | -24% | ? | 14%
O=C(NC1CCCC(C(F)(F)F)C1)c1ccc([N+](=O)[O-])o1 (configuration not stated) | 4 | -8% | 16µM* | 10µM* | 13% | i | 7.3µM* | 23µM* | ? | ?
CC(C)NC(=O)c1ccc2sc([C@@H]3O[C@H](CO)[C@H](O)[C@H](O)[C@H]3O)nc2c1 | 0 | 18% | 6% | 0% | / | i | / | / | / | /
COC(=O)C[C@@H]1C=C[C@@H](NS(=O)(=O)c2ccc(OC)cc2)[C@@H](CO)O1 | -1 | / | / | / | / | / | / | / | / | /
COc1cc2nc(SCc3ccc(C)cc3)n3nc(CCn4nc(C)cc4C)nc3c2cc1OC | 0 | 5% | -13% | 21% | -13% | i | / | / | / | /
O=C(Nc1ccc([N+](=O)[O-])cc1)Nc1ccc(Cl)cc1F | -8 | ? | 2.8µM* | 2.2µM* | -8% | i | ? | ? | 4.1µM* | 26%
Cn1c(=O)[nH]c2ncn(C)c2c1=O | -1 | -5% | -7% | 0% | 2% | i | / | / | / | /
COCCOC(=O)c1[nH]c2c(c1C)C(=O)CC(c1ccccc1)C2 (configuration not stated) | -7 | 8% | 5% | 10µM* | 0% | ? | 7.3µM* | -7% | 6.5µM* | -19%
CCN1CCC(N(Cc2cccc(OC)c2)C(=O)Nc2cccc(C)c2C)CC1 | -7 | -9% | -19% | -1% | 38% | ? | / | / | / | /
Clc1ccc2c(SCC3CO3)c3ccccc3nc2c1 (configuration not stated) | -7 | ? | -49% | 7.9µM* | 6% | / | 16µM* | 18µM* | 21µM* | 16µM*
COc1ccccc1C(=O)O/N=C(\N)c1ccccn1 | -7 | ? | -26% | ? | 0% | i | / | / | / | /
Cc1ccccc1C(=O)N1CCN(c2ccc(NC(=O)c3ccc([N+](=O)[O-])o3)cc2)CC1 | 0 | -28% | 1.1µM* | 3.2µM* | 9% | ? | 6.5µM* | 16µM* | -7% | ?
CCC(C)Nc1oc(-c2ccc(S(=O)(=O)N3CCc4ccccc4C3)cc2)nc1C#N (configuration not stated) | 12 | / | / | / | / | / | / | / | / | /
COc1ccc(NS(=O)(=O)c2ccc(OC)c(N(C)S(=O)(=O)c3ccc(Cl)cc3)c2)cc1 | 4 | ? | -26% | 10µM* | 5% | ? | 7.3µM* | ? | ? | 37%
Cc1cc(C)cc(C(=O)NC(=S)Nc2ccc(Cc3ccncc3)cc2)c1 | -9 | -37% | -25% | 7.1µM* | 0% | i | 13µM* | ? | -24% | 15%
